Assay outcomes (PubChem BioAssay)
Tau fluor counter = counter-screen for tau fibril formation inhibitors. Potency, µM (series often up to 57.7 µM), for inactives: top-dose activity change, negative = decrease. AID 1463. 280,000 compounds, 0.93% hits. tau K18 P301L Alexa594 fluorescence, heparin fibrillization; note: nearly all actives have a fitted effect of over 55% in size
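Human K18 P301L tau (15 uM unlabeled plus 0.24 uM Alexa 594-labeled, final) in 100 mM sodium acetate pH 7 was mixed with compound and 20 uM heparin and incubated 6 hr at 37 C.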
TexasRed fluor = alters Texas Red total fluorescence, flagging assay interference | Potency, µM (titrated, usually from 106 µM), without a hit: top-dose fluorescence change, negative = quenching | 280,000 compounds, 0.29% hits | TRb/SRC2 Texas Red total fluorescence interference; active = well fitted curve in either direction with a large enough effect; inconclusive = small, poorly fitted or top-dose-only effect
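Human TRb ligand-binding domain at 0.6 uM with 20 nM Texas Red SRC2 peptide in Tris buffer containing 1 uM T3 and 5% DMSO, incubated with compound 5 h at ambient temperature. Total fluorescence (555/632 nm) calculated as parallel + 2 × perpendicular.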
Tau FP inhib = tau fibrillization inhibition (FP) | P10636 | K18 P301L tau heparin fibrillization, Alexa594 FP, 6 h | Potency, µM (top dose mostly 57.7 µM), inactives show at the top dose activity, negative = inhibition, usual class: inhibitors | 280,000 compounds, 0.39% hits | AID 1468; note: nearly all actives have a fitted effect of over 55% in size
Target sequence (P10636 561-689 P618L limits assumed): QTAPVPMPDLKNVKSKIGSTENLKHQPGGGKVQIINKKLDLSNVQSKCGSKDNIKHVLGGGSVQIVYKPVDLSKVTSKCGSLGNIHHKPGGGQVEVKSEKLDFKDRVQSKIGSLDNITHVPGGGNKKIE
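K18 P301L tau (15 uM unlabeled/0.24 uM Alexa 594-labeled, final) + compound + heparin 20 uM final; 100 mM NaOAc pH 7; 6 hr 37 C; ThT 30 uM final added, 1 hr RT; FP ex 555/em 632 nm.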
Tau fibril ThT = inhibitors of human tau fibril formation, thioflavin T binding; P10636; recombinant tau K18 P301L (four-repeat tau fragment), heparin-induced fibrillization, ThT fluorescence; Potency, µM (titrated, usually from 57.4 µM), inactives show at the highest dose activity, negative = inhibition, actives largely listed as inhibitors; 270,000 compounds, 2.1% hits; AID 1460; note: nearly all actives have a fitted effect of over 55% in size
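Aggregation was driven by heparin (20 uM final) acting on recombinant tau […] bearing P301L in 100 mM sodium acetate pH 7; fibrils were detected with Thioflavin T.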
GoLoco inh red = blocks human Gai1 binding to RGS12 GoLoco peptide, red readout | Potency, µM (doses to about 61.6 µM), without a hit: top-dose activity, negative = inhibition, hits mostly inhibitors | Gai1:RGS12 GoLoco peptide FP, rhodamine, 10 min | 230,000 compounds, 0.44% hits; active = well fitted inhibition curve with a large enough effect, not every such curve was filed as active; inactive = no such curve, though single readings can be large or run the other way; note: nearly all actives have a fitted effect of over 30% in size
Target sequence (P63096 whole entry, looked up): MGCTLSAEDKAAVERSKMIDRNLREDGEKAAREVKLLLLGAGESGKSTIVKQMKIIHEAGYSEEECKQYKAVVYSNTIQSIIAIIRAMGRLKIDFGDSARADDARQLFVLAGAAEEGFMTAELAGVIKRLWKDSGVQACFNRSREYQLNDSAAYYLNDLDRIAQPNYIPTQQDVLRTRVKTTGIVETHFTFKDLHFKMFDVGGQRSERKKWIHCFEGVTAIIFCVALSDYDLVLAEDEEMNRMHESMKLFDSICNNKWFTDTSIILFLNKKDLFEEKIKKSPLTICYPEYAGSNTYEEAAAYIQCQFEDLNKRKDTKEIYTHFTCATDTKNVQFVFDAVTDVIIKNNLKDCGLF
TRb SRC2 PPI = inhibitors of human thyroid hormone receptor beta-SRC2 interaction; P10828; TRbeta-SRC2 peptide binding, fluorescence polarization; receptor liganded with 1 µM T3; Potency, µM (doses to about 106 µM), inactives show at the top dose activity change, negative = inhibition, actives largely listed as inhibitors; 280,000 compounds, 0.065% hits; AID 1469;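 note: plate controls were bound peptide for no effect and peptide without receptor for full effect; nearly all actives have a fitted effect of over 50% in size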
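Polarization signal, normalized between peptide-alone and full complex controls, measured compound effects on T3-liganded human TRb LBD (0.6 uM) binding 20 nM Texas Red SRC2 peptide after 5 hr.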
Starred values were filed as active, the others as inactive; ? = inconclusive; nt = no result shown; ! = not confirmed by another sample; [ ] = dose if it differs, or a comment. Compounds with a hit are over-represented: about 3.2% of the library has one in this group of screens. Unless noted, calls come from the whole dose curve; as a rule, active = well fitted curve in the direction sought with a large enough effect; inconclusive = small, poorly fitted or top-dose-only effect, or another doubt; inactive = no such curve, though single readings can be large; an effect the other way counts as inactive or inconclusive. Unless noted, % is set by controls: 0 for no effect and ±100 for the full control effect; potency is the fitted concentration of half-maximal effect.

SMILES	Tau fluor counter	TexasRed fluor	Tau FP inhib	Tau fibril ThT	GoLoco inh red	TRb SRC2 PPI
CCc1cc[n+](C2=C([O-])c3ccccc3C(=O)/C2=N\S(=O)(=O)c2cccs2)cc1	?	-8%	?	13µM*	33%	3%
CCOC(=O)c1c(C(F)(F)C(F)(F)C(F)(F)C(F)(F)F)n[nH]c1C	4%	-4%	14µM*	1%	10%	10%
Cc1cn(C2CC3OCC(NC(=O)C4CCCN4C(=O)OC(C)(C)C)C3O2)c(=O)[nH]c1=O (stereo unspecified)	nt	-1%	nt	nt	nt	8%
O=C(CN1CCCCC1)Nc1cccc(Cl)c1	1%	-1%	3%	-1%	11%	3%
N#CCCN/N=C(/Cc1nc2ccccc2[nH]1)c1cccc(Cl)c1	?	3%	8%	?	138%	-4%
O=C(Nc1ccc(Cl)c(Cl)c1)Nc1ccc(Br)cc1F	?	-19%	7.1µM*	?	7%	6%
COc1ccccc1CNS(=O)(=O)c1ccc2[nH]c3c(c2c1)CCCCC3	16µM*[quencher]	?	?	-9%	nt	-5%
Cc1ccc(NC2=CC(=O)c3sc(C)nc3C2=O)cc1	nt	-18%	nt	nt	nt	?
Nc1ncnc2c1c(I)cn2C1OC(CO)C(O)C1O (stereo unspecified)	-6%	3%	-12%	-1%	25µM*!	-1%
O=C1c2c(O)cc(O)cc2OC(c2ccc(O)c(O)c2)C1O (stereo unspecified)	-2%	-23%	3%	?	-36%	13%
CCCCCCCCCCCCCCO	nt	0%[201 µM]	nt	nt	nt	6%[201 µM]
O=C(CN1C(=O)NC(Cc2c[nH]c3ccccc23)C1=O)Nc1cccc(S(=O)(=O)N2CCCCCC2)c1 (stereo unspecified)	14µM*[quencher]	-1%	-10%	-4%	7%	-2%
COC(=O)c1cc(NC(=S)NCc2ccc(Cl)cc2)cc(C(=O)OC)c1	14µM*[quencher]	0%	18µM*	11%	24%	-8%
COc1ccc(C(=O)/C=C/c2cn(CN3CCN(C)CC3)c3ccccc23)cc1	18µM*[quencher]	-5%	0%	13µM*	-3%	1%
CCCc1cc(-c2n[nH]c(C)c2-c2ccc(C(=O)OCC)o2)c(O)cc1O	14µM*[quencher]	-6%	?	-9%	18%	2%
N#C/C(=C\c1ccc(Cl)cc1)c1nc(-c2cc3c(ccc4ccccc43)oc2=O)cs1	-6%	-11%	-5%	-4%	nt	-3%
c1cncc(CNc2cc(-c3ccc4c(c3)OCO4)ncn2)c1	-21%	2%	-1%	-16%	-10%	4%
O=C(O)c1cc(C(=O)C(=O)c2cc(C(=O)O)c(O)c3ccccc23)c2ccccc2c1O	nt	nt	nt	nt	6%[14.2 µM]	nt
CC(=O)N(C1=C(Cl)C(=O)c2ccccc2C1=O)C1CCCCC1	?	-3%	-14%	4µM*	-6%	2%
On1c2c(c3c4nonc4ccc31)CCCC2	?	4%	?	7.9µM*	-4%	2%
Cc1cccc2c1N(Cc1ccccc1OCCC(C)C)C(=O)C2=O	-27%	-2%	-8%	25µM*	nt	-5%
Cn1nnnc1SCC(=O)N1CCN(C(=O)c2ccco2)CC1	-8%	1%	0%	-7%	-4%	11%
O=C(c1cc(Br)ccc1O)c1cc(Br)ccc1O	nt	nt	nt	nt	6%[14.2 µM]	nt
O=C(O)C(Oc1ccc(Cl)cc1)Oc1ccc(Cl)cc1	nt	-2%[201 µM]	nt	nt	nt	5%[201 µM]
O=C(/C=C/c1ccc2c(c1)OCCCO2)c1ccc2ccccc2c1O	?	-2%	0%	3.2µM*	17%	4%
